Common to all, as to assay: PBM; 200 nM protein, PBS
Conditions in all cases: dsDNA, one strand shown

In assay [1] the target is T1, VENTX (Homo sapiens, UniProt O95231 78-163, R121Q).
T1 sequence: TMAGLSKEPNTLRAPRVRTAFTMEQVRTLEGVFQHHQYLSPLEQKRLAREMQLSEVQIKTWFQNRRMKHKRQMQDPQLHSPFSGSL

In assay [2] the target is ALX1 (Homo sapiens, UniProt Q15699 118-204, L144V).
Assay [3] has as its target ALX1 (Homo sapiens, UniProt Q15699 118-204, L144R).
In assay [4] the target is ALX1 (Homo sapiens, UniProt Q15699 118-204).
Assay [5] deals with T2, PAX4 (Homo sapiens, UniProt O43316 9-242, R200K).
T2 sequence: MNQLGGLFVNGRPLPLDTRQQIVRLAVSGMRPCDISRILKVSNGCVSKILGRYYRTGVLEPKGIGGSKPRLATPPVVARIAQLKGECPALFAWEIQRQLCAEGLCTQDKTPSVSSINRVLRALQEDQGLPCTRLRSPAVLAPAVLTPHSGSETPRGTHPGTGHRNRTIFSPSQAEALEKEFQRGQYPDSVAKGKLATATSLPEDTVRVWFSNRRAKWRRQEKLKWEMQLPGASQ

Assay [6] addresses T3, PAX4 (Homo sapiens, UniProt O43316 9-242).
T3 sequence: T2 sequence with K192R

The target in assay [7] is T4, PAX4 (Homo sapiens, UniProt O43316 9-242, R200Q).
T4 sequence: T2 sequence with K192Q

Assay [8] deals with T5, PAX4 (Homo sapiens, UniProt O43316 9-242, F177V).
T5 sequence: T2 sequence with F169V, K192R

The target in assay [9] is T6, PAX4 (Homo sapiens, UniProt O43316 9-242, F177Y).
T6 sequence: T2 sequence with F169Y, K192R

In assay [10] the target is T7, PAX4 (Homo sapiens, UniProt O43316 9-242, R227W).
T7 sequence: T2 sequence with K192R, R219W

The next assay has as its target CRX (Homo sapiens, UniProt O43186 26-111, R41L).
Assay [11] concerns the target HOXB9 (Homo sapiens, UniProt P17482 171-250, T197M).
For assay [12], the target named is HOXC9 (Homo sapiens, UniProt P31274 178-260, K195R).
For assay [13], the target named is HOXA7 (Homo sapiens, UniProt P31268 116-202).
Assay [14] concerns the target HOXB6 (Homo sapiens, UniProt P17509 132-218, K202E).
Assay [15] has as its target HOXB9 (Homo sapiens, UniProt P17482 171-250).
Assay [16] concerns the target HOXC9 (Homo sapiens, UniProt P31274 178-260).
Assay [17] has as its target HOXC9 (Homo sapiens, UniProt P31274 178-260, R193K).
The target of another assay is HOXC10 (Homo sapiens, UniProt Q9NYD6 254-340, K271E).
For assay [18], the target named is HOXB9 (Homo sapiens, UniProt P17482 171-250, R186Q).
Assay [19] deals with HOXC9 (Homo sapiens, UniProt P31274 178-260, R222W).
Assay [20] addresses HOXA7 (Homo sapiens, UniProt P31268 116-202, W177C).
Assay [21] deals with HOXB6 (Homo sapiens, UniProt P17509 132-218).
Assay [22] deals with T8, VENTX (Homo sapiens, UniProt O95231 78-163).
T8 sequence: T1 sequence with Q44R

Assay [23] has as its target T9, VENTX (Homo sapiens, UniProt O95231 78-163, Y115F).
T9 sequence: T1 sequence with Y38F, Q44R

Assay [24] deals with VAX1 (Homo sapiens, UniProt Q5SQQ9 86-172).
Assay [25] addresses VAX1 (Homo sapiens, UniProt Q5SQQ9 86-172, T142I).
Assay [26] has as its target VAX1 (Homo sapiens, UniProt Q5SQQ9 86-172, K157R).
In assay [27] the target is HOXD13 (Homo sapiens, UniProt P35453 263-343, T313R).
The target in the next assay is T10, NKX2-6 (Homo sapiens, UniProt A6NCS4 118-204).
T10 sequence: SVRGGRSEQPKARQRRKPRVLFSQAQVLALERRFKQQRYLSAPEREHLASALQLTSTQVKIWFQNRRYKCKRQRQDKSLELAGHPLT

Assay [28] concerns the target HOXD13 (Homo sapiens, UniProt P35453 263-343).
Assay [29] addresses HOXD13 (Homo sapiens, UniProt P35453 263-343, T313A).

Where a chain is given by its changes, count along the chain named.

Chain of HOXC9 (Homo sapiens, UniProt P31274 178-260, R193K) (P31274 178-260 R193K): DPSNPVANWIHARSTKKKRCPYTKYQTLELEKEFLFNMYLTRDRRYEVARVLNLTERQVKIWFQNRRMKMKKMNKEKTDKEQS
Chain of HOXA7 (Homo sapiens, UniProt P31268 116-202, W177C) (P31268 116-202 W177C): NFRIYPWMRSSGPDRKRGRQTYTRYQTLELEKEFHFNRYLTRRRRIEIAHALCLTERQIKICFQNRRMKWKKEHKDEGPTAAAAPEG
Chain of HOXC9 (Homo sapiens, UniProt P31274 178-260, R222W) (P31274 178-260 R222W): as the sequence (P31274 178-260 R193K) above, with K16R, R45W counted along it
Chain of HOXC9 (Homo sapiens, UniProt P31274 178-260) (P31274 178-260): as the sequence (P31274 178-260 R193K) above, with K16R counted along it
Chain of HOXA7 (Homo sapiens, UniProt P31268 116-202) (P31268 116-202): as the sequence (P31268 116-202 W177C) above, with C62W counted along it
Chain of HOXB6 (Homo sapiens, UniProt P17509 132-218) (P17509 132-218): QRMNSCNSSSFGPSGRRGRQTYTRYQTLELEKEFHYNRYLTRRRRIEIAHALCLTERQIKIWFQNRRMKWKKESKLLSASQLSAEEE
Chain of HOXB6 (Homo sapiens, UniProt P17509 132-218, K202E) (P17509 132-218 K202E): as the sequence (P17509 132-218) above, with K71E counted along it
Chain of HOXB9 (Homo sapiens, UniProt P17482 171-250) (P17482 171-250): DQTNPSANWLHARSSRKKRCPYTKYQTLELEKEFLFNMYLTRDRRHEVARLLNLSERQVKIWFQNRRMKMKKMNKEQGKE
Chain of HOXB9 (Homo sapiens, UniProt P17482 171-250, R186Q) (P17482 171-250 R186Q): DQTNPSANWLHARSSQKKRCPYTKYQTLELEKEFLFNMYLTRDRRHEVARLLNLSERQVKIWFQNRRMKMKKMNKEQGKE
Chain of HOXC10 (Q9NYD6 254-340 K271E): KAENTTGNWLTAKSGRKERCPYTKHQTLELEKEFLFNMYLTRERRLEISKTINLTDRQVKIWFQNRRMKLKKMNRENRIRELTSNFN
Chain of HOXC9 (Homo sapiens, UniProt P31274 178-260, K195R) (P31274 178-260 K195R): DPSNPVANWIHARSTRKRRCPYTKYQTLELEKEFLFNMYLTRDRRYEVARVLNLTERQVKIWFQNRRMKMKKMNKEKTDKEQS
Chain of CRX (O43186 26-111 R41L): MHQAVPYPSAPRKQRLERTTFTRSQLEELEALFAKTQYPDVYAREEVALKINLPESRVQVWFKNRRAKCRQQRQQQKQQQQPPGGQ
Chain of HOXB9 (Homo sapiens, UniProt P17482 171-250, T197M) (P17482 171-250 T197M): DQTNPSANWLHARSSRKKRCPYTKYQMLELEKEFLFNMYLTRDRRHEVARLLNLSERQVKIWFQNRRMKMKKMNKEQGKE
Chain of ALX1 (Homo sapiens, UniProt Q15699 118-204) (Q15699 118-204): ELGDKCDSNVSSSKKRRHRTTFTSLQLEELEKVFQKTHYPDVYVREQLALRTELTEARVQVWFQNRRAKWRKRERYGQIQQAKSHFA
Chain of HOXD13 (Homo sapiens, UniProt P35453 263-343, T313A) (P35453 263-343 T313A): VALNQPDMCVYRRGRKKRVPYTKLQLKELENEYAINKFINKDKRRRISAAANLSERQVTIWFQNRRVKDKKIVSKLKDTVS
Chain of ALX1 (Homo sapiens, UniProt Q15699 118-204, L144V) (Q15699 118-204 L144V): as the sequence (Q15699 118-204) above, with L27V counted along it
Chain of VAX1 (Homo sapiens, UniProt Q5SQQ9 86-172, K157R) (Q5SQQ9 86-172 K157R): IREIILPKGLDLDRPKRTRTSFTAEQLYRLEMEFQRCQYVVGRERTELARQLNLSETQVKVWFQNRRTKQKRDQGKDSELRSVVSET
Chain of HOXD13 (Homo sapiens, UniProt P35453 263-343, T313R) (P35453 263-343 T313R): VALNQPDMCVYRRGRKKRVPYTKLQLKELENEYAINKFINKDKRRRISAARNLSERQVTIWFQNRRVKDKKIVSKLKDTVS
Chain of HOXD13 (Homo sapiens, UniProt P35453 263-343) (P35453 263-343): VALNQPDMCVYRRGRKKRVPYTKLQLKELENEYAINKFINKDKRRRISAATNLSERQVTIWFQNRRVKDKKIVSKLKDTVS
Chain of VAX1 (Homo sapiens, UniProt Q5SQQ9 86-172, T142I) (Q5SQQ9 86-172 T142I): as the sequence (Q5SQQ9 86-172 K157R) above, with T57I, R72K counted along it
Chain of ALX1 (Homo sapiens, UniProt Q15699 118-204, L144R) (Q15699 118-204 L144R): as the sequence (Q15699 118-204) above, with L27R counted along it
Chain of VAX1 (Homo sapiens, UniProt Q5SQQ9 86-172) (Q5SQQ9 86-172): as the sequence (Q5SQQ9 86-172 K157R) above, with R72K counted along it

As for GGCGATTA, the binding signal with VENTX [1] is 11 upbm affinity estimate (log intensity, higher = more binding, comparable within an allelic series); with ALX1 [2], 8.58 upbm affinity estimate (log intensity, higher = more binding, comparable within an allelic series); with ALX1 [3] it was 8.54 upbm affinity estimate (log intensity, higher = more binding, comparable within an allelic series); with ALX1 [4] it was 9.05 upbm affinity estimate (log intensity, higher = more binding, comparable within an allelic series).

As for TAATGCGA, the binding signal is 10.2 upbm affinity estimate (log intensity, higher = more binding, comparable within an allelic series) with VENTX [1]; 11.7 upbm affinity estimate (log intensity, higher = more binding, comparable within an allelic series) with PAX4 [5]; 12.1 upbm affinity estimate (log intensity, higher = more binding, comparable within an allelic series) in the assay with PAX4 [6]; 11.4 upbm affinity estimate (log intensity, higher = more binding, comparable within an allelic series) with PAX4 [7]; 10.4 upbm affinity estimate (log intensity, higher = more binding, comparable within an allelic series) with PAX4 [8]; 10.9 upbm affinity estimate (log intensity, higher = more binding, comparable within an allelic series) with PAX4 [9]. Besides, the binding signal with PAX4 [10] is 10.9 upbm affinity estimate (log intensity, higher = more binding, comparable within an allelic series); with CRX, 10.6 upbm affinity estimate (log intensity, higher = more binding, comparable within an allelic series).

With GACATTAA, the binding signal in the assay with HOXB9 [11] is 10 upbm affinity estimate (log intensity, higher = more binding, comparable within an allelic series); with HOXC9 [12], 12.6 upbm affinity estimate (log intensity, higher = more binding, comparable within an allelic series); with HOXA7 [13] it was 11.2 upbm affinity estimate (log intensity, higher = more binding, comparable within an allelic series); with HOXB6 [14], 10 upbm affinity estimate (log intensity, higher = more binding, comparable within an allelic series); with HOXB9 [15], 11.8 upbm affinity estimate (log intensity, higher = more binding, comparable within an allelic series); with HOXC9 [16] it was 12.6 upbm affinity estimate (log intensity, higher = more binding, comparable within an allelic series). In addition, the binding signal was 12.5 upbm affinity estimate (log intensity, higher = more binding, comparable within an allelic series) with HOXC9 [17]; 11.9 upbm affinity estimate (log intensity, higher = more binding, comparable within an allelic series) with HOXC10; 11.6 upbm affinity estimate (log intensity, higher = more binding, comparable within an allelic series) with HOXB9 [18]; 10.9 upbm affinity estimate (log intensity, higher = more binding, comparable within an allelic series) in the assay with HOXC9 [19]; 8.93 upbm affinity estimate (log intensity, higher = more binding, comparable within an allelic series) in the assay with HOXA7 [20]; 11.7 upbm affinity estimate (log intensity, higher = more binding, comparable within an allelic series) with HOXB6 [21].

As for CCAGCTGC, the binding signal with VENTX [1] is 8.15 upbm affinity estimate (log intensity, higher = more binding, comparable within an allelic series); with VENTX [22], 8.27 upbm affinity estimate (log intensity, higher = more binding, comparable within an allelic series); with VENTX [23], 8.21 upbm affinity estimate (log intensity, higher = more binding, comparable within an allelic series); with VAX1 [24], 7.42 upbm affinity estimate (log intensity, higher = more binding, comparable within an allelic series); with VAX1 [25] it was 7.3 upbm affinity estimate (log intensity, higher = more binding, comparable within an allelic series); with VAX1 [26], 7.2 upbm affinity estimate (log intensity, higher = more binding, comparable within an allelic series).

Regarding CGCATTAA, the binding signal with VENTX [1] was 10.5 upbm affinity estimate (log intensity, higher = more binding, comparable within an allelic series); in the assay with PAX4 [5], 11.7 upbm affinity estimate (log intensity, higher = more binding, comparable within an allelic series); with VENTX [23], 10.6 upbm affinity estimate (log intensity, higher = more binding, comparable within an allelic series); with PAX4 [6], 12.1 upbm affinity estimate (log intensity, higher = more binding, comparable within an allelic series); with PAX4 [7] it was 11.6 upbm affinity estimate (log intensity, higher = more binding, comparable within an allelic series); with PAX4 [8] it was 10.4 upbm affinity estimate (log intensity, higher = more binding, comparable within an allelic series). In addition, the binding signal was 11 upbm affinity estimate (log intensity, higher = more binding, comparable within an allelic series) in the assay with PAX4 [9]; 10.9 upbm affinity estimate (log intensity, higher = more binding, comparable within an allelic series) with PAX4 [10]; 10.9 upbm affinity estimate (log intensity, higher = more binding, comparable within an allelic series) with CRX.

As for CTAACGAG, the binding signal with VENTX [1] was 10.2 upbm affinity estimate (log intensity, higher = more binding, comparable within an allelic series); with HOXC9 [16], 10.9 upbm affinity estimate (log intensity, higher = more binding, comparable within an allelic series); with HOXC9 [17] it was 10.8 upbm affinity estimate (log intensity, higher = more binding, comparable within an allelic series); with HOXC9 [19], 10.1 upbm affinity estimate (log intensity, higher = more binding, comparable within an allelic series).

For CGATTACG, the binding signal with VENTX [1] was 10.5 upbm affinity estimate (log intensity, higher = more binding, comparable within an allelic series); with HOXA7 [13], 9.64 upbm affinity estimate (log intensity, higher = more binding, comparable within an allelic series); with HOXA7 [20], 8.74 upbm affinity estimate (log intensity, higher = more binding, comparable within an allelic series).

As for GCTATTAA, the binding signal is 10 upbm affinity estimate (log intensity, higher = more binding, comparable within an allelic series) with HOXB9 [11]; 12.7 upbm affinity estimate (log intensity, higher = more binding, comparable within an allelic series) in the assay with HOXC9 [12]; 11.4 upbm affinity estimate (log intensity, higher = more binding, comparable within an allelic series) with HOXA7 [13]; 9.98 upbm affinity estimate (log intensity, higher = more binding, comparable within an allelic series) in the assay with HOXB6 [14]; 12 upbm affinity estimate (log intensity, higher = more binding, comparable within an allelic series) with HOXB9 [15]; 12.8 upbm affinity estimate (log intensity, higher = more binding, comparable within an allelic series) with HOXC9 [16]. In addition, the binding signal was 10.7 upbm affinity estimate (log intensity, higher = more binding, comparable within an allelic series) with HOXD13 [27]; 11.8 upbm affinity estimate (log intensity, higher = more binding, comparable within an allelic series) with NKX2-6; 12.7 upbm affinity estimate (log intensity, higher = more binding, comparable within an allelic series) with HOXC9 [17]; 11.8 upbm affinity estimate (log intensity, higher = more binding, comparable within an allelic series) with HOXD13 [28]; 11.8 upbm affinity estimate (log intensity, higher = more binding, comparable within an allelic series) with HOXC10; 11.5 upbm affinity estimate (log intensity, higher = more binding, comparable within an allelic series) with HOXD13 [29]. Moreover, the binding signal with HOXB9 [18] is 11.8 upbm affinity estimate (log intensity, higher = more binding, comparable within an allelic series); with HOXC9 [19] it was 10.9 upbm affinity estimate (log intensity, higher = more binding, comparable within an allelic series); with HOXA7 [20], 8.84 upbm affinity estimate (log intensity, higher = more binding, comparable within an allelic series); with HOXB6 [21] it was 11.8 upbm affinity estimate (log intensity, higher = more binding, comparable within an allelic series).

(Values after PMC11006913.)
